Among all 350,000 compounds or so, about 31,000 (8.9%) were called active. Entries that show only a call come without a potency. Not shown: some 15% with an inconclusive outcome. This excerpt belongs to a sample that is enriched for actives. Values without a mark were called inactive. Calls come from the whole dose curve; as a rule, active = well fitted inhibition curve with a large enough effect; inconclusive = small, poorly fitted or top-dose-only effect; inactive = no such curve, though single readings can be large or run the other way.
These molecules were tested against Histone-lysine N-methyltransferase EHMT2 (Homo sapiens) (UniProt Q96KQ7) (assay: qHTS Assay for Inhibitors of Histone Lysine Methyltransferase G9a). Settings: G9a H3K9 monomethylation, AlphaScreen, 2 h; series mostly up to 59 µM.
Summary of the method: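 Methyltransferase reactions run at room temperature for 2 h (20 nM enzyme, 500 nM biotin-H3K9 peptide, 20 uM SAM) after a 15 min compound preincubation; product detected by AlphaScreen beads and anti-H3K9me1 antibody.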
Note: nearly all actives have a fitted effect of over 75% in size.
Potency is the fitted concentration of half-maximal effect.

Sequence of Histone-lysine N-methyltransferase EHMT2 (Homo sapiens) (Q96KQ7 913-1193 limits assumed): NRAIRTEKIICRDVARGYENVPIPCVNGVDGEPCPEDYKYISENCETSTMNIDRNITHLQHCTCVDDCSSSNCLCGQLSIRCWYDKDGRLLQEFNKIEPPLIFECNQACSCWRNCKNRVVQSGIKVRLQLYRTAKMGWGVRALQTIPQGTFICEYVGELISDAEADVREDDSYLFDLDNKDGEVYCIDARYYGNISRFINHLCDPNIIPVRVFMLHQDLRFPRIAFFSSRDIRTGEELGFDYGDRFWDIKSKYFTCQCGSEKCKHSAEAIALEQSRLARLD

Row | SMILES | Potency | activity, negative = inhibition
1 | COc1ccccc1C1=Nc2cccc3cccc(c23)N1 |  | 39.6% [at 0.501 µM]
2 | CN1CCN(c2nc(Nc3ccc(O)cc3)nc3ccccc23)CC1 | 25.1 µM (active) | 
3 | O=c1cc(-c2ccccc2)[nH]c2cc(F)ccc12 | inactive | 
4 | COc1ccc(Nc2oc(-c3ccccc3Cl)nc2C#N)cc1 | inactive | 
5 | Cc1ccc(Cl)cc1NC(=O)C(C)n1nnc2sc(-c3ccccc3)cc2c1=O (stereo not drawn) | 1.12 µM (active) | 
6 | C=CCOc1ccc(/C=C2/C(=O)ON=C2C)cc1OCC | 44.7 µM (active) | 
7 | CCCCCc1c(C)nc(N2CCN(Cc3ccc4c(c3)OCO4)CC2)[nH]c1=O |  | 30.4% [at 102 µM]
8 | CC(C)=CCCC(C)CN1CCC(n2nccc2NC(=O)c2ccccc2)CC1 (stereo not drawn) | inactive | 
9 | Nc1c(C(=O)O)cnn1-c1ccccc1 | inactive | 
10 | COc1ccc(NS(=O)(=O)c2ccc(C)c(C(=O)NCC(c3cccs3)N3CCOCC3)c2)cc1 (stereo not drawn) | inactive | 
11 | COc1ccc(N(Cc2cc3ccc(C)cc3[nH]c2=O)S(=O)(=O)c2ccccc2)cc1 |  | 13.9% [at 102 µM]
12 | COc1ccccc1CC(=O)NCCc1c[nH]c2ccccc12 | inactive | 
13 | COc1ccc(C)cc1NC(=O)C(=O)NCCc1sc(-c2cccc(C)c2)nc1C | inactive | 
14 | COc1ccc(S(=O)(=O)N2CCCCC2)cc1C(=O)NC1CCS(=O)(=O)C1 (stereo not drawn) | inactive | 
15 | CC1CCCC(C)N1C(=O)COC(=O)COc1ccccc1C#N (stereo not drawn) | inactive | 
16 | COc1cc(OC)c2c(c1)OC(=O)CC2c1cc(OC)c(OC)c(OC)c1 (stereo not drawn) | inactive | 
17 | COc1ccc(C2C(C(C)=O)=C(O)C(=O)N2Cc2cccnc2)cc1 (stereo not drawn) | 20 µM (active) | 
18 | Brc1ccc2nc(N3CCCC3)sc2c1 |  | 5.39% [at 102 µM]
19 | O=C(NC1CC(=O)N(c2ccc(F)cc2)C1)c1cccs1 (stereo not drawn) | inactive | 
20 | COc1cc(OC)c(-n2c(C)cc(C=O)c2C)cc1Cl | inactive | 
21 | CCN(CC(=O)Nc1ccccc1C(F)(F)F)C(=O)C1CCN(C(=O)Nc2ccccc2)CC1 | inactive | 
22 | CCOC(=O)C1=NN(c2ccc(Cl)cc2)/C(=C/C2=NCCc3cc(OC)c(OC)cc32)S1 | inactive | 
23 | O=C(CSc1ncn[nH]1)Nc1nsc(-c2ccccc2)n1 | inactive | 
24 | Cc1ccc(NC(=O)C(C)OC(=O)Cc2c[nH]c3ccccc23)cc1S(=O)(=O)N1CCOCC1 (stereo not drawn) | 35.5 µM (active) | 
25 | COCCNC(=O)c1ccc(S(=O)(=O)c2ccc(Cl)cc2)c(NC(C)=O)c1 | inactive | 
26 | COc1ccc(OCCn2cc(C(=O)C3CCCCC3)c3ccccc32)cc1 | inactive | 
27 | CC(C)Nc1ccc(-n2nc3ccccc3[n+]2[O-])cc1 | inactive | 
28 | C=CCNC(=O)CSc1nc2sc(C)c(C)c2c(=O)[nH]1 | inactive | 
